High-throughput results as filed in PubChem.
Yeast superoxide – lowers age-related superoxide in aged yeast cells | S. cerevisiae aged cells, superoxide DHE fluorescence; hits give low values | superoxide response (% of plate mean), % at 10 µM | 330,000 tested, 0.18% active;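 active = superoxide response under a set limit, about three screen SD below normal, cut at about 65% in these data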;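 note: yeast aged for seven days with compound at 30 °C before DHE staining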
V-ATPase pHluor – alters yeast V-ATPase proton transport; S. cerevisiae, pHLuorin cytosolic pH fluorescence; response, % at 10 µM; 350,000 tested, 0.37% active; AID 504577; in the data active = response mostly above about 7.3%, no sharp cut-off; inactive = mostly below about 5.4%; note: actives read high
hiPSC survival – enhancers of human iPSC single-cell survival; hiPSC single-cell survival, ATPlite luminescence; 100% = ROCK inhibitor wells, 0% = DMSO; survival enhancement, % at 20 µM; 360,000 tested, 0.044% active; AID 602274; in the data active = survival enhancement above about 18%;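 note: cells exposed to compounds for 16 hours before the ATP read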
Fh CTSL1 inh – blocks F. hepatica cathepsin L1 in PFM18AAP counter-screen. recombinant F. hepatica cathepsin L1, Z-Leu-Arg-MCA fluorescence. inhibition, % at 5.96 µM. 300,000 tested, 0.49% active. AID 1906;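 active = inhibition above the mean of all tested compounds plus 3 SD, set per screening campaign, cut at about 17% in these data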
Superoxide pick – confirmation of caloric restriction mimetics inhibiting yeast age-related superoxide. shares compounds with Yeast superoxide. S. cerevisiae aging, superoxide DHE fluorescence; hits give low values. AID 434994. superoxide response (% of plate), % at 10 µM. 850 tested, 1% active;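 active = superoxide signal below 65% of the plate average of sample wells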;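 note: cells aged with compound for 7 days at 30 degrees C before staining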
DHE counter – DHE fluorescence interference, counter-screen artifact; shares compounds with Yeast superoxide; S. cerevisiae BY4741, flow cytometry; hits give low values; fluorescence response, % at 10 µM; 850 tested, under 10 active;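 active = fluorescence response below 15%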;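 note: lower means stronger quenching of DHE signal or ROS scavenging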
Each line names hits and unclear results; the compound was inactive in the other large screens (follow-up assays come after a bar, where shown). The list is not random: actives were taken first. Their share in the collection is about 1%.

O=C(Nc1nnc(SCC(=O)N2CCOCC2)s1)c1ccccc1	none
CCOC(=O)NC(=O)/C(C#N)=N\Nc1ccc(Cl)cc1	none | Superoxide pick inactive | DHE counter inactive
CCOc1cc(N2CCOCC2)c(OCC)cc1NC(=O)CN1C(=O)NC2(CCCCC2)C1=O	none (no result: Fh CTSL1 inh)
CCOc1ccc(N/N=C(/C#N)C(N)=O)cc1	Yeast superoxide 46 | Superoxide pick inactive | DHE counter inactive
COc1ccc(S(=O)(=O)NC(=O)C2(C)CCN2C(=O)C2(c3ccc(Cl)cc3)CCC2)cc1 (stereo not given)	none (no result: Yeast superoxide, V-ATPase pHluor, Fh CTSL1 inh)
CCOc1ccc(C(=O)N2CCN(c3cccc(Cl)c3)CC2)cc1	none | Superoxide pick inactive | DHE counter inactive
CCOc1ccc(C(=O)N2CCN(c3cccc(C)c3C)CC2)cc1	none | Superoxide pick inactive | DHE counter inactive
CN(C)S(=O)(=O)c1ccc(C(=O)NCC2(N3CCCCC3)CCCCC2)cc1	none
Cc1cccc(C)c1OCC(=O)NCc1ccccc1	Yeast superoxide 46 | Superoxide pick inactive | DHE counter inactive
CC(Sc1nnc(N)s1)C(=O)Nc1ccc2c(c1)OCO2 (stereo not given)	none (no result: Yeast superoxide, Fh CTSL1 inh)
CN(Cc1ccccc1)C(=O)CCC1CCN(C(=O)CC2=CCCCC2)CC1	none (no result: Yeast superoxide, Fh CTSL1 inh)
O=C(Nc1ccc(F)c(Cl)c1)Nc1nnc([C@@H]2O[C@H](CO)[C@@H](O)[C@H]2O)s1	none (no result: Yeast superoxide, V-ATPase pHluor, Fh CTSL1 inh)
CCOC(=O)C1CCN(C2=NC(=O)/C(=C/c3ccc(Cl)cc3)S2)CC1	none
CCc1ccc2oc(C(=O)N3CCN(c4ccccc4OC)CC3)cc(=O)c2c1	Yeast superoxide 62 | Superoxide pick inactive | DHE counter inactive
O=C(Cc1cccs1)NCCc1csc(-c2ccccc2)n1	none
NC(=S)N/N=C/c1cccc(O)c1O	none
CCN(CC)Cc1c(C)[nH]c2ccc(NC(C)=O)cc2c1=O	none (no result: Yeast superoxide, Fh CTSL1 inh)
COCCn1c(SCC(=O)Nc2cccc(OC)c2)nnc1-c1ccccc1	none
COc1cc(C(=O)NCC2(c3ccccc3)CCCC2)cc(OC)c1OC	none
CCSc1nnc(C)c(=O)n1COC(=O)c1ccc(S(=O)(=O)N2CCCC2)cc1	Yeast superoxide 51 | Superoxide pick inactive | DHE counter inactive
N#Cc1ccc(Nc2ccccc2)c(N)c1	Yeast superoxide 61 | Superoxide pick inactive | DHE counter inactive
CCCCN(CC)CCCNC(=O)CN1C(=O)CSc2ccc(S(=O)(=O)N3CCOCC3)cc21	none
O=C(NCCNCCO)C1(C(F)(F)F)C/C(=C\Cc2ccccc2)CCCO1 (stereo not given)	none
COc1ccc(S(=O)(=O)NCC(c2ccc3c(c2)OCO3)N2CCOCC2)cc1C (stereo not given)	none
COc1ccc(N/N=C(\C#N)C(N)=O)cc1	Yeast superoxide 48 | Superoxide pick inactive | DHE counter inactive
O=C(NCc1ccccc1Br)C1CCCO1 (stereo not given)	none
CC(=O)c1ccc(NC(=S)NC(=O)/C=C/c2ccc(F)cc2)cc1	Yeast superoxide 49 | Superoxide pick inactive | DHE counter inactive
Cc1cc(N)n2nc(-c3ccccc3)c(-c3ccccc3)c2n1	none | Superoxide pick inactive | DHE counter inactive
COc1cc2[nH]c(=O)n(CCCCCC(=O)N3CCN(c4ccccc4)CC3)c(=O)c2cc1OC	Yeast superoxide 64 | Superoxide pick inactive | DHE counter inactive
Cc1cccn2c(=O)c(/C=C(\C#N)C(N)=O)c(N3CCN(c4cccc(Cl)c4)CC3)nc12	none (no result: Fh CTSL1 inh)
O=C(CN1C(=O)C2CC=C(Cl)CC2C1=O)Nc1ccc(C(=O)O)cc1 (stereo not given)	none
COc1ccc(S(=O)(=O)Nc2ccc(F)c(F)c2)cc1Cl	none | Superoxide pick inactive | DHE counter inactive
CC(C)Cn1c2ccccc2c2cc(C(=O)O)ccc21	none | Superoxide pick inactive | DHE counter inactive
CC(=O)c1c(C)[nH]c(C(=O)NNC(=O)COc2cc(C)cc(C)c2)c1C	none (no result: Yeast superoxide, Fh CTSL1 inh)
Cc1ccc2cc(NC(=O)Cc3ccccc3)ccc2n1	Yeast superoxide 63 | Superoxide pick inactive | DHE counter inactive
CC(=O)c1cnc2c(-c3ccccc3)c(-c3ccccc3)nn2c1C	none | Superoxide pick inactive | DHE counter inactive
Cc1nc(-c2ccc(NC(=O)CC(C)C)cc2)cs1	none
COc1cc(/C=C(\C#N)C(=O)NC(C)C)cc(Cl)c1O	none | Superoxide pick inactive | DHE counter inactive
CCc1ccc(NC(=O)Nc2cccs2)cc1	none
Cc1cc(NS(=O)(=O)c2ccccc2)cc(Cl)c1O	none | Superoxide pick inactive | DHE counter inactive
Cc1ccccc1Cn1cc(NC(=O)c2noc3c2CC(C(C)(C)C)CC3)cn1 (stereo not given)	Yeast superoxide 65 | Superoxide pick inactive | DHE counter inactive
Cc1ccc(C)c(NC2=C(Cl)C(=O)OC2OC(=O)c2ccco2)c1 (stereo not given)	none
CC(Cc1ccccc1)NC(=O)CC(c1ccccc1)c1ccccc1O (stereo not given)	none
c1ccc2[nH]c3cc4ncnc4cc3nc2c1	Yeast superoxide 40 | Superoxide pick 47 | DHE counter inactive
O=C(COC(=O)C(c1ccccc1)c1ccccc1)NCc1ccco1	none
COc1ccccc1CNC(=O)CN(C)Cc1ccc(SC)cc1	none
COc1ccc(NC(=O)CCn2c(=S)[nH]c3ccccc3c2=O)cc1	Yeast superoxide 65 | Superoxide pick inactive | DHE counter inactive
COc1ccc(S(=O)(=O)Nc2cccc(Cl)c2)cc1OC	none | Superoxide pick inactive | DHE counter inactive
CCOc1ccc2nc(NCCCNS(=O)(=O)c3ccccc3)c(C#N)cc2c1	Yeast superoxide 65 | Superoxide pick inactive | DHE counter inactive
CCN(CC(=O)NCc1ccc(Cl)cc1)CC(=O)NC1(C#N)CCCC1	none
FC(F)(F)c1cccc(-c2nc3nc(Cl)c(Cl)nc3[nH]2)c1	none
CCCCN1C(=O)C(CC(=O)NCCCCc2ccccc2)CC(C(=O)N2CCCCCC2)=C1C (stereo not given)	none (no result: Yeast superoxide, V-ATPase pHluor, Fh CTSL1 inh)
CCn1c2ccc(/C(C)=N\O)cc2c2cc(/C(C)=N\O)ccc21	none | Superoxide pick inactive | DHE counter inactive
COc1ccc(N=Nc2nc3ccc(Br)cc3n2C)cc1	none
CS(=O)(=O)N1CCc2cc(C(=O)N3CCN(c4ccc(F)cc4)CC3)ccc21	none
Cc1nc(-c2ccc(S(=O)(=O)Nc3cc(S(=O)(=O)N(C)C)ccc3C)s2)cs1	Yeast superoxide 64 | Superoxide pick inactive | DHE counter inactive
Cc1ccc(C(=O)Nc2cccc(S(=O)(=O)N3CCCCC3)c2)cc1[N+](=O)[O-]	none (no result: Fh CTSL1 inh)
COc1ccc(C(=O)N2CCN(c3cccc(Cl)c3)CC2)cc1	none | Superoxide pick inactive | DHE counter inactive
COc1cccc(CN(C)CC(=O)NCc2ccc(F)cc2)c1OC	Yeast superoxide 39 | Superoxide pick inactive | DHE counter inactive
COc1ccc(C(=O)N2CCN(c3ccccc3OC)CC2)cc1	none | Superoxide pick inactive | DHE counter inactive
O=C(CC(Cc1ccccc1)C(=O)O)Nc1ccccc1 (stereo not given)	Yeast superoxide 50 | Superoxide pick inactive | DHE counter inactive
CS(=O)(=O)n1nc(-c2ccc(Cl)cc2)nc1N	none
